Bioassay records: PubChem BioAssay, National Center for Advancing Translational Sciences (NCATS)
This excerpt belongs to a sample that is enriched for hits.
Rango-impB inh – qHTS Assay for Inhibitors of Rango (Ran-regulated importin-beta cargo) - Importin beta complex formation | Rango CFP/YFP FRET sensor + importin beta, 45 min | Potency, µM (doses to about 92.2 µM) | hit rate 0.031% among 340,000 | AID 540263, 2011; also: nearly all actives have a fitted effect of over 15% in size
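FRET biosensor (snurportin 1 IBB flanked by EYFP and cerulean), 50 nM, with compound 5 min, then 0.125 microM importin beta in PBS, 1 mM DTT, 0.02% Tween-20, 0.1% BSA. CFP/YFP ratio read after 45 min at room temperature; pre-read flags interference.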
ClpP mod – qHTS Assay for Activators of ClpP; hit rate 1.9% among 340,000; Potency, µM (top dose mostly 57.5 µM); AID 651965, 2013; purified B. subtilis ClpP, FRET peptide cleavage, 20 min; ATP-dependent Clp protease proteolytic subunit (Bacillus subtilis (strain 168)), P80244; active = well fitted falling curve with a large enough effect; inconclusive = small, poorly fitted or top-dose-only effect; inactive = no such curve, though single readings can be large or run the other way; also: the source files actives as falling curves though it sought activators and does not explain the sign; nearly all actives have a fitted effect of over 65% in size
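Purified B. subtilis ClpP, 10 microg/mL final in Tris/HCl pH8 with KCl, BSA, glycerol and Tween-20, cleaved an Abz/nitrotyrosine-quenched decapeptide. Fluorescence (ex 320, em 430) was read at 0 and 20 min at room temperature. Delta was normalized to 5.8 microM ADEP and DMSO/no-enzyme controls.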
MBNL1-CUG inh – qHTS Assay for Inhibitors of MBNL1-poly(CUG) RNA binding | Muscleblind-like protein 1 (Homo sapiens), Q9NR56 | TR-FRET MBNL1-His/biotin-(CUG)12 binding, 665/545 ratio | Potency, µM (titrated, usually from 57.5 µM), usual class: inhibitors | hit rate 0.036% among 280,000 | AID 2675, 2010; active = well fitted inhibition curve with a large enough effect in the signal ratio, with a control signal flat, not every such curve was filed as active; inconclusive = small, poorly fitted or top-dose-only effect, or effect the other way, or a change in a side signal; inactive = no such curve, though single readings can be large or run the other way; the % refers to the signal ratio
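His-tagged MBNL1 binding to biotinylated (CUG)12 RNA was measured by TR-FRET using terbium anti-His antibody (0.055 ng/ul final) and streptavidin-XL665 (5 nM final). Compounds were titrated 92 nM to 58 uM; 60 min at room temperature.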
Rango dissoc inh – qHTS Assay for Inhibitors of RanGTP induced Rango (Ran-regulated importin-beta cargo) - Importin beta complex dissociation. Snurportin-1 (Homo sapiens) + GTP-binding nuclear protein Ran (Homo sapiens) + Importin …. Biochemical FRET Rango-importin beta, RanGTP-induced dissociation. Potency, µM (highest dose often 46.1 µM). hit rate 0.071% among 340,000; also: nearly all actives have a fitted effect of over 45% in size
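FRET read at 45 min, room temperature: inhibitors block the CFP/YFP signal rise when RanGTP (0.6 uM Ran, 2 mM GTP, 0.2 uM RCC1) frees Rango (0.1 uM) from importin beta (0.25 uM). Pre-read after 5 min compound exposure flags interference.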
CBFb RUNX1 block – qHTS Assay for Compounds Blocking the Interaction Between CBF-beta and RUNX1 for the Treatment of Acute Myeloid Leukemia | Potency, µM (highest dose often 59.8 µM), actives largely listed as inhibitors | Runt-related transcription factor 1 (Homo sapiens) + Core-binding factor subunit beta … | AlphaScreen CBFb-His/RUNX1-biotin binding, biochemical | AID 1477, 2009 | 230,000 tested, under 10 active; active = well fitted curve in the direction sought with a large enough effect; inconclusive = small, poorly fitted or top-dose-only effect, or effect the other way, or another doubt; inactive = no such curve, though single readings can be large or run the other way
Target sequence (Q01196 whole entry, looked up): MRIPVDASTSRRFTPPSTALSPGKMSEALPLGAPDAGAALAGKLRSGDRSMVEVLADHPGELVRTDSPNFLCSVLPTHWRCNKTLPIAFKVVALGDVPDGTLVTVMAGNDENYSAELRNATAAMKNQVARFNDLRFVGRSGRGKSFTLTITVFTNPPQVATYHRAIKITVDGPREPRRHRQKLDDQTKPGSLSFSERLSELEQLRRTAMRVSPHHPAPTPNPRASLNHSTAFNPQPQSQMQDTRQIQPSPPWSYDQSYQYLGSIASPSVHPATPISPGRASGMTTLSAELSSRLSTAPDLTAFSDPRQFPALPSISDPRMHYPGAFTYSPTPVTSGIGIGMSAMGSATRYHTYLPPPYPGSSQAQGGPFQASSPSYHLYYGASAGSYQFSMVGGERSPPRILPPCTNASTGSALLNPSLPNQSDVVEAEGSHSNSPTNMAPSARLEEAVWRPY
Target sequence (Q13951 whole entry, looked up): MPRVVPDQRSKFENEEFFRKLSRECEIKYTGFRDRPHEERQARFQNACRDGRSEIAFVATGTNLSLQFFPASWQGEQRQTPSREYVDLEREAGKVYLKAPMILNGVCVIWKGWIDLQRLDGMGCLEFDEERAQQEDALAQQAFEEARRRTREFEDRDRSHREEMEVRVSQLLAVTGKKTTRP
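Inhibition was taken as any reduction in AlphaScreen signal from the CBF-beta–RUNX1 pair (His and biotin tags, 30 nM each), measured after compound (15 min) and bead (90 min) incubations at room temperature.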
Each line names hits and unclear results; the compound was inactive in the other large screens. Unless noted, calls follow the shape of the full dose curve.

O=[N+]([O-])c1cc(S(=O)(=O)Oc2ccccc2)ccc1Cl	ClpP mod 35µM, Rango dissoc inh inconclusive (no result: MBNL1-CUG inh, CBFb RUNX1 block)
O=S(=O)(Oc1ccccc1)c1ccc(Cl)c(Cl)c1	none (no result: ClpP mod, MBNL1-CUG inh, CBFb RUNX1 block)
C[C@H](CO)N1C[C@H](C)[C@@H](CN(C)CC2CC2)OCc2cnnn2CCCC1=O	none (no result: Rango-impB inh, MBNL1-CUG inh, Rango dissoc inh, CBFb RUNX1 block)
Cc1c(-c2ccc(Cl)cc2)oc(=O)c2c(N)n(-c3ccccc3)nc12	none
CCOC(=O)OCC1OC(CCc2ccccc2)CCC1Oc1ccc(OC)cc1 (stereo unspecified)	none (no result: Rango-impB inh, ClpP mod, MBNL1-CUG inh, Rango dissoc inh)
Cc1sc2ncnc(N3CCC(C(=O)NNC(=O)c4ccc(Cl)cc4)CC3)c2c1C	ClpP mod 12.6µM (no result: MBNL1-CUG inh, CBFb RUNX1 block)
CC(=O)Nc1ccc(C2Nc3ccccc3C(=O)N2C2CCCCC2)cc1 (stereo unspecified)	ClpP mod 28µM
O=C(Cc1c(O)c2ccccc2[nH]c1=O)NCc1cccc(F)c1	ClpP mod 28µM
Cc1ccc(-n2nc(CO)c(C(=O)NCc3ccccn3)n2)cc1	none (no result: Rango-impB inh, MBNL1-CUG inh, Rango dissoc inh, CBFb RUNX1 block)
CN(c1ccc(C(=O)Nc2ccc3c(c2)n(C)c(=O)n3C)cc1)S(C)(=O)=O	ClpP mod 25µM (no result: CBFb RUNX1 block)
CCOc1ccc(-n2nc(CO)c(C(=O)NCc3cccs3)n2)cc1	ClpP mod 7.94µM (no result: Rango-impB inh, MBNL1-CUG inh, Rango dissoc inh, CBFb RUNX1 block)
COc1ccc(-c2nc(CSCC(=O)NC3CC3)c(C)o2)cc1OC	none (no result: CBFb RUNX1 block)
COc1ccc(-c2ccnc3nc(/N=C/N(C)C)nn23)cc1	none (no result: ClpP mod)
CCCCc1c(O)c2ccccc2n(CCCC)c1=O	none
COc1ccc(S(=O)(=O)N2CCOC23CCN(S(=O)(=O)c2cccs2)CC3)cc1	none (no result: MBNL1-CUG inh, CBFb RUNX1 block)
COC(=O)C1=C(C(=O)OC)[C@@H]2N(C)c3ccccc3[C@@]23C[C@@H](C(=O)OC)N(S(=O)(=O)c2ccc(C#N)cc2)C3=N1	none (no result: Rango-impB inh, ClpP mod, MBNL1-CUG inh, Rango dissoc inh)
CCOC(=O)c1c(S(=O)(=O)N2CCN(c3cc(Cl)ccc3C)CC2)c(C)n(C)c1C	none (no result: Rango-impB inh, MBNL1-CUG inh, Rango dissoc inh, CBFb RUNX1 block)
COC(C)(C)CCCC(C)C/C=C/C(C)=C/C(=O)O (stereo unspecified)	none (no result: Rango-impB inh, ClpP mod, MBNL1-CUG inh, Rango dissoc inh)
Cc1ccc(CNC(=O)c2nn(-c3ccc(Cl)cc3)nc2CO)cc1	ClpP mod 25.1µM (no result: Rango-impB inh, MBNL1-CUG inh, Rango dissoc inh, CBFb RUNX1 block)
Cc1cc2ccc(Cl)nc2nc1C	none (no result: Rango-impB inh, MBNL1-CUG inh, Rango dissoc inh, CBFb RUNX1 block)
COc1ccccc1C(=O)Nc1ccc(Oc2ncnc3sc(-c4ccccc4)cc23)cc1	ClpP mod 10µM
CCOC(=O)c1sc(-c2cccs2)nc1C	none (no result: MBNL1-CUG inh)
Nc1c2c(=O)oc(-c3ccccc3)cc2nn1-c1ccccc1	Rango-impB inh inconclusive, ClpP mod 14µM, MBNL1-CUG inh inconclusive
O=C(Cc1c(O)c2ccccc2[nH]c1=O)NCc1ccccc1F	ClpP mod 28µM
CC(=O)C[C@H]1c2cc(F)cc(F)c2S(=O)(=O)N1C1CCN(Cc2ccccc2)CC1	none (no result: Rango-impB inh, MBNL1-CUG inh, Rango dissoc inh, CBFb RUNX1 block)
O=c1nc2c(-c3ccccc3F)n[nH]n2c2ccccc12	Rango-impB inh inconclusive, ClpP mod 28µM, Rango dissoc inh inconclusive
O=C(CC(NCc1cccnc1)C(=O)O)Nc1ccc(F)cc1 (stereo unspecified)	none (no result: Rango-impB inh, MBNL1-CUG inh, Rango dissoc inh, CBFb RUNX1 block)
CC(C)(C)C(=O)Nc1nnc(SCC(=O)Nc2nccs2)s1	ClpP mod 20µM (no result: CBFb RUNX1 block)
CCNC(=O)Cn1c(-c2cccs2)cc2ccccc21	ClpP mod 28µM (no result: Rango-impB inh, MBNL1-CUG inh, Rango dissoc inh, CBFb RUNX1 block)
O=C(Nc1ccccc1)N1N=C(c2cccs2)CC1c1cccs1 (stereo unspecified)	ClpP mod 31.6µM, MBNL1-CUG inh inconclusive, CBFb RUNX1 block inconclusive
Cc1ccc(-c2nc3ncccc3o2)cc1NC(=O)Cc1ccc(Cl)cc1	none
Cc1cc(C)c(NC(=O)c2cc(C)nc3c2c(C)nn3-c2cccc(F)c2)c(C)c1	none (no result: Rango-impB inh, MBNL1-CUG inh, Rango dissoc inh, CBFb RUNX1 block)
O=C(NCc1cccc(Cl)c1)c1ccc2c(Cl)c3c(nc2c1)CCCC3	none (no result: Rango-impB inh, MBNL1-CUG inh, Rango dissoc inh, CBFb RUNX1 block)
COCCNc1nc2ccccc2nc1NS(=O)(=O)c1ccc(C)cc1C	ClpP mod 28µM
Cc1cccc2c(=O)n3c(cc12)-c1[nH]c2ccccc2c1CC3	Rango-impB inh inconclusive, ClpP mod 14µM, Rango dissoc inh inconclusive (no result: MBNL1-CUG inh, CBFb RUNX1 block)
CC(C)c1ccc(S(=O)(=O)N2CCN(Cc3cccc(F)c3)CC2)cc1	none (no result: Rango-impB inh, MBNL1-CUG inh, Rango dissoc inh, CBFb RUNX1 block)
